Assay results from PubChem BioAssay AID1159580 (chemical genetic matrix, 2015).
Among all 5,500 compounds or so, about 2,000 (36%) were called active. Roughly 18% stayed inconclusive and do not appear here. Rule as the data show it: active = normalized growth mostly below about 0.91 (no sharp cut-off); inconclusive = no clear call, values can overlap the other calls; inactive = mostly above about 0.92. Some of the results follow.

Experiment: chemical genetic growth profiling, strain panel (AID 1159580);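 also: tested at 20 µM; growth read once vehicle control cultures reached saturation at 30 °C; 1 = growth at the plate median or of vehicle wells; lower values mean less growth of the strain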
Conditions: growth OD
[1] = S. cerevisiae deletion strains, locus YCL061C, strain MRC1, hits give low values
[2] = S. cerevisiae deletion strains, locus YHR030C, strain SLT2, hits give low values
[3] = S. cerevisiae deletion strains, locus YJL187C, strain SWE1, hits give low values

Measured: normalized growth

Nc1nc(F)nc2c1ncn2[C@@H]1O[C@H](COP(=O)(O)O)[C@@H](O)[C@@H]1O
inactive: S. cerevisiae deletion strains, locus YAL021C, strain ccr4, hits give low values 0.989 | S. cerevisiae deletion strains, locus YAL026C, strain drs2, hits give low values 0.999 | S. cerevisiae deletion strains, locus YAL030W, strain snc1, hits give low values 1 | S. cerevisiae deletion strains, locus YBL061C, strain skt5, hits give low values 0.997 | S. cerevisiae deletion strains, locus YBR009C, strain hhf1, hits give low values 1.01 | S. cerevisiae deletion strains, locus YBR023C, strain chs3, hits give low values 0.999 | S. cerevisiae deletion strains, locus YBR171W, strain sec66, hits give low values 1 | S. cerevisiae deletion strains, locus YBR231C, strain swc5, hits give low values 0.999 | S. cerevisiae deletion strains, locus YBR279W, strain paf1, hits give low values 1 | S. cerevisiae deletion strains, locus YCL011C, strain gbp2, hits give low values 0.994 | S. cerevisiae deletion strains, locus YCL016C, strain dcc1, hits give low values 0.997 | [1] 0.989 | S. cerevisiae deletion strains, locus YCL069W, strain vba3, hits give low values 0.993 | S. cerevisiae deletion strains, locus YCR088W, strain abp1, hits give low values 0.992 | S. cerevisiae deletion strains, locus YDL005C, strain med2, hits give low values 0.984 | S. cerevisiae deletion strains, locus YDL040C, strain nat1, hits give low values 0.997 | S. cerevisiae deletion strains, locus YDR001C, strain nth1, hits give low values 0.993 | S. cerevisiae deletion strains, locus YDR069C, strain doa4, hits give low values 0.997 | S. cerevisiae deletion strains, locus YDR137W, strain rgp1, hits give low values 1 | S. cerevisiae deletion strains, locus YDR159W, strain sac3, hits give low values 0.985 | S. cerevisiae deletion strains, locus YDR195W, strain ref2 0.968 | S. cerevisiae deletion strains, locus YDR297W, strain sur2, hits give low values 1.01 | S. cerevisiae deletion strains, locus YDR334W, strain swr1, hits give low values 0.991 | S. cerevisiae deletion strains, locus YDR335W, strain msn5, hits give low values 0.997 | S. cerevisiae deletion strains, locus YDR392W, strain spt3, hits give low values 0.976 | S. cerevisiae deletion strains, locus YEL003W, strain gim4, hits give low values 0.995 | S. cerevisiae deletion strains, locus YEL037C, strain rad23, hits give low values 0.993 | S. cerevisiae deletion strains, locus YEL061C, strain CIN8 (second series), hits give low values 0.994 | S. cerevisiae deletion strains, locus YER015W, strain faa2, hits give low values 0.995 | S. cerevisiae deletion strains, locus YER016W, strain bim1, hits give low values 0.993 | S. cerevisiae deletion strains, locus YER111C, strain swi4, hits give low values 1 | S. cerevisiae deletion strains, locus YER155C, strain BEM2 (second series), hits give low values 0.993 | S. cerevisiae deletion strains, locus YFR010W, strain ubp6, hits give low values 1.01 | S. cerevisiae deletion strains, locus YGL167C, strain pmr1, hits give low values 0.989 | S. cerevisiae deletion strains, locus YGL173C, strain kem1, hits give low values 1 | S. cerevisiae deletion strains, locus YGL227W, strain vid30, hits give low values 0.992 | S. cerevisiae deletion strains, locus YGL240W, strain doc1, hits give low values 0.984 | S. cerevisiae deletion strains, locus YGL253W, strain hxk2, hits give low values 0.998 | S. cerevisiae deletion strains, locus YHR013C, strain ard1, hits give low values 0.99 | S. cerevisiae deletion strains, locus YHR027C, strain rpn1, hits give low values 0.986 | [2] 1.03 | S. cerevisiae deletion strains, locus YHR079C, strain IRE1, hits give low values 1.04 | S. cerevisiae deletion strains, locus YHR142W, strain chs7, hits give low values 0.991 | S. cerevisiae deletion strains, locus YJL092W, strain hpr5, hits give low values 0.982 | S. cerevisiae deletion strains, locus YJL095W, strain BCK1 (second series), hits give low values 0.994 | S. cerevisiae deletion strains, locus YJL095W, strain BCK1, hits give low values 0.993 | S. cerevisiae deletion strains, locus YJL115W, strain asf1, hits give low values 0.991 | S. cerevisiae deletion strains, locus YJL129C, strain trk1, hits give low values 0.994 | S. cerevisiae deletion strains, locus YJL154C, strain vps35, hits give low values 0.998 | S. cerevisiae deletion strains, locus YJL164C, strain tpk1, hits give low values 0.982 | S. cerevisiae deletion strains, locus YJL166W, strain qcr8, hits give low values 1 | [3] 0.989 | S. cerevisiae deletion strains, locus YJR066W, strain TOR1, hits give low values 0.967 | S. cerevisiae deletion strains, locus YKL160W, strain elf1, hits give low values 1 | S. cerevisiae deletion strains, locus YKR026C, strain gcn3, hits give low values 0.977 | S. cerevisiae deletion strains, locus YKR091W, strain srl3, hits give low values 0.997 | S. cerevisiae deletion strains, locus YLL001W, strain dnm1, hits give low values 0.987 | S. cerevisiae deletion strains, locus YLL026W, hits give low values 0.989 | S. cerevisiae deletion strains, locus YLL041C, strain sdh2, hits give low values 0.997 | S. cerevisiae deletion strains, locus YLR027C, strain aat2, hits give low values 1 | S. cerevisiae deletion strains, locus YLR113W, strain HOG1, hits give low values 0.979 | S. cerevisiae deletion strains, locus YLR221C, strain rsa3, hits give low values 1 | S. cerevisiae deletion strains, locus YLR258W, strain gsy2, hits give low values 0.992 | S. cerevisiae deletion strains, locus YLR262C, strain YPT6 (second series), hits give low values 1 | S. cerevisiae deletion strains, locus YLR320W, strain mms22, hits give low values 0.968 | S. cerevisiae deletion strains, locus YLR342W, strain FKS1, hits give low values 0.999 | S. cerevisiae deletion strains, locus YLR357W, strain rsc2, hits give low values 0.994 | S. cerevisiae deletion strains, locus YLR370C, strain arc18, hits give low values 0.998 | S. cerevisiae deletion strains, locus YLR384C, strain iki3, hits give low values 0.982 | S. cerevisiae deletion strains, locus YML120C, strain ndi1, hits give low values 1.01 | S. cerevisiae deletion strains, locus YMR058W, strain fet3, hits give low values 1 | S. cerevisiae deletion strains, locus YMR125W, strain sto1, hits give low values 0.981 | S. cerevisiae deletion strains, locus YMR129W, hits give low values 1.01 | S. cerevisiae deletion strains, locus YMR205C, strain PFK2, hits give low values 0.975 | S. cerevisiae deletion strains, locus YMR231W, strain pep5, hits give low values 0.995 | S. cerevisiae deletion strains, locus YNL071W, strain lat1, hits give low values 0.995 | S. cerevisiae deletion strains, locus YNL183C, strain NPR1, hits give low values 0.96 | S. cerevisiae deletion strains, locus YNL209W, strain ssb2, hits give low values 1 | S. cerevisiae deletion strains, locus YNL248C, strain rpa49, hits give low values 0.996 | S. cerevisiae deletion strains, locus YNL322C, strain KRE1 (second series), hits give low values 0.99 | S. cerevisiae deletion strains, locus YNR049C, strain mso1, hits give low values 0.995 | S. cerevisiae deletion strains, locus YOR001W, strain rrp6, hits give low values 1 | S. cerevisiae deletion strains, locus YOR070C, strain gyp1, hits give low values 1 | S. cerevisiae deletion strains, locus YOR080W, strain dia2, hits give low values 0.989 | S. cerevisiae deletion strains, locus YOR083W, strain WHI5, hits give low values 1 | S. cerevisiae deletion strains, locus YOR106W, strain vam3, hits give low values 1.02 | S. cerevisiae deletion strains, locus YOR231W, strain MKK1, hits give low values 1.04 | S. cerevisiae deletion strains, locus YOR265W, strain rbl2, hits give low values 1 | S. cerevisiae deletion strains, locus YOR270C, strain vph1, hits give low values 0.977 | S. cerevisiae deletion strains, locus YOR290C, strain snf2, hits give low values 0.979 | S. cerevisiae deletion strains, locus YPL051W, strain arl3, hits give low values 1 | S. cerevisiae deletion strains, locus YPL078C, strain atp4, hits give low values 0.991 | S. cerevisiae deletion strains, locus YPL106C, strain sse1, hits give low values 1 | S. cerevisiae deletion strains, locus YPL240C, strain hsp82, hits give low values 1.01 | S. cerevisiae deletion strains, locus YPL256C, strain CLN2, hits give low values 1.03

Cc1nn(Cc2ccccc2Cl)c(=N)s1
inactive: S. cerevisiae deletion strains, locus YAL013W, strain DEP1, hits give low values 1.01 | S. cerevisiae deletion strains, locus YBR229C, strain ROT2, hits give low values 0.999 | [1] 0.992 | S. cerevisiae deletion strains, locus YDL101C, strain DUN1, hits give low values 0.991 | S. cerevisiae deletion strains, locus YDL134C, strain PPH21, hits give low values 0.978 | S. cerevisiae deletion strains, locus YDR150W, strain NUM1, hits give low values 0.971 | S. cerevisiae deletion strains, locus YEL061C, strain CIN8, hits give low values 1.02 | S. cerevisiae deletion strains, locus YGR078C, strain PAC10, hits give low values 0.997 | S. cerevisiae deletion strains, locus YGR229C, strain SMI1, hits give low values 0.985 | [2] 0.959 | S. cerevisiae deletion strains, locus YHR087W, strain rtc3, hits give low values 0.972 | [3] 0.995 | S. cerevisiae deletion strains, locus YJR043C, strain POL32, hits give low values 0.991 | S. cerevisiae deletion strains, locus YJR075W, strain HOC1, hits give low values 0.99 | S. cerevisiae deletion strains, locus YLR039C, strain RIC1, hits give low values 0.939 | S. cerevisiae deletion strains, locus YLR058C, strain SHM2 (second series), hits give low values 1.01 | S. cerevisiae deletion strains, locus YLR085C, strain ARP6, hits give low values 1.03 | S. cerevisiae deletion strains, locus YLR262C, strain YPT6, hits give low values 0.954 | S. cerevisiae deletion strains, locus YML094W, strain GIM5, hits give low values 1.04 | S. cerevisiae deletion strains, locus YMR219W, strain ESC1, hits give low values 0.998 | S. cerevisiae deletion strains, locus YMR263W, strain SAP30, hits give low values 1 | S. cerevisiae deletion strains, locus YMR307W, strain GAS1, hits give low values 0.981 | S. cerevisiae deletion strains, locus YNL153C, strain GIM3, hits give low values 1.02 | S. cerevisiae deletion strains, locus YNL298W, strain CLA4 (second series), hits give low values 0.932 | S. cerevisiae deletion strains, locus YNL322C, strain KRE1, hits give low values 0.985 | S. cerevisiae deletion strains, locus YNR030W, strain Alg12, hits give low values 0.988 | S. cerevisiae deletion strains, locus YOL006C, strain TOP1, hits give low values 0.939 | S. cerevisiae deletion strains, locus YPL055C, strain LGE1, hits give low values 1.06 | S. cerevisiae deletion strains, locus YPL241C, strain CIN2, hits give low values 0.993 | S. cerevisiae deletion strains, locus YPR135W, strain CTF4, hits give low values 0.972 | S. cerevisiae strains, strain wild type, hits give low values 0.96
